{"source": "PubChem BioAssay (NCATS)", "note": "Results filed as inconclusive are left out. A call without a number means that no potency is given here. The source made the active and inactive calls. Calls follow the shape of the dose curve; as a rule, active = well fitted inhibition curve with a large enough effect; inconclusive = small, poorly fitted or top-dose-only effect; inactive = flat fitted curve, though single readings scatter. Numbered stars: 1 amine (or outer) side, 2 acyl side, 3 side chain; on linkers, the order of the positions; unused ones are H or OH. Bridge positions count the residues as written; N and C are the ends. Square brackets hold non-standard residues; d marks the D form. Peptide text beside a SMILES is read from it. I, II: the chains in the order shown. Actinocin(9to1) = Cc1c2oc3c(C)ccc(C(=O)[*:1])c3nc-2c(C(=O)[*:2])c(N)c1=O; NMeV = CN[C@H](C(=O)O)C(C)C; Sar = CNCC(=O)O"}
{"experiment": "qHTS to identify inhibitors of the type 1 interferon - major histocompatibility complex class I in skeletal muscle: primary screen against the NCATS Pharmaceutical Collection (AID 1347407); also: potency is read from the fitted curve at half-maximal effect", "conditions": "human skeletal muscle cells, IFN-b-induced MHC-I HiBiT luminescence, 24 h; series mostly up to 45.9 µM", "excerpt": "Assay Submitter (PI): Travis B. Kinder Ph.D. & James Inglese Ph.D.\nAssay Development and Screening Technology Laboratory (ADST)\nNational Center for Advancing Translational Sciences (NCATS), Rockville, MD\nNational Institute of Health (NIH), Bethesda, Maryland\nIdiopathic inflammatory myopathies, collectively referred to as myositis, are a group of rare autoimmune diseases characterized by skeletal muscle inflammation, weakness, and usually accompanied by systemic pathologies of the skin, lungs, or vasculature. Current immunosuppressive therapies and glucocorticoids are often not curative and are accompanied by harsh side effects, especially in children with juvenile myositis. We initiated a drug repurposing and development program to identify more targeted, less toxic therapeutics to treat myositis. Although its cause is not known, muscle from a subset of patients have an abundance of the inflammatory type 1 interferon (IFN) and a down-stream product major histocompatibility complex class I (MHC class I), which are both thought to contribute to damage and weakness. We conducted quantitative high throughput screening on 6,576 compounds (4,679 unique) through a series of cell-based assays to identify those that inhibit the IFN-stimulated expression of MHC class I in muscle precursor cells (myoblasts). The compound identification and evaluation strategy utilized a primary screen with reporter-tagged MHC class I in genome-engineered myoblasts, ATP content counter screen for viability, HLA-ABC immunofluorescence secondary screen, and HLA-B RT-qPCR tertiary screen.\nThe primary screen utilized CRISPR/Cas9 genome-engineering of immortalized human myoblasts, C25cl48, where a pro-luminescent reporter HiBit was fused to the C-terminus of endogenous MHC class I allele HLA-B*08:01 (HLA-B HiBit myoblasts). HiBit is an 11 amino acid fragment of NanoLuc luminescent reporter (Promega Corporation), and when complexed to the larger LgBit fragment, the reconstituted enzyme produces light in the presence of furimazine substrate (Schwinn et al., 2018). Briefly, HLA-B HiBit myoblasts were plated into 1536-well plates, treated with 4.0 ng/ml human IFN-beta and 2,816 compounds from the NCATS Pharmaceutical Collection (NPC) that contains all drugs approved in the US, EU, and Japan (Huang et al., 2011) in an 8-point, 1:5 titration with a high final concentration of 46 uM. After 24 hrs of treatment, cells were assayed by Nano-Glo HiBiT Lytic Detection System (Promega) and luminescence measured by a ViewLux 1430 Ultra HTS (Perkin Elmer).\nHuang R, Southall N, Wang Y, Yasgar A, Shinn P, Jadhav A, Nguyen D-T, Austin CP. 2011. The NCGC pharmaceutical collection: a comprehensive resource of clinically approved drugs enabling repurposing and chemical genomics. Sci Transl Med 3:80ps16. doi:10.1126/scitranslmed.3001862\nSchwinn MK, Machleidt T, Zimmerman K, Eggers CT, Dixon AS, Hurst R, Hall MP, Encell LP, Binkowski BF, Wood K V. 2018. CRISPR-Mediated Tagging of Endogenous Proteins with a Luminescent Peptide. ACS Chem Biol 13:467-474. doi:10.1021/acschembio.7b00549\nPROTOCOL TABLE (as described by Inglese et al., 2007)\nSEQUENCE No. (e.g., 1, 2, 3, etc.); […] (e.g., Cells, Incubation, Reagent, etc.); VALUE; DESCRIPTION\n1a; Cells; 5 uL; Use a Multidrop Combi (Thermo Scientific) to seed 350 cells/well into nine Greiner 1536 well white/solid bottom, high base, TC plates in 5 ul/well of iHSKM growth medium (GM) without dexamethasone into columns 1+2. Add metal lids with gas-exchange holes\n1b; Cells; 5 uL; Use a Multidrop Combi (Thermo Scientific) to seed 350 cells/well into nine Greiner 1536 well white/solid bottom, high base, TC plates in 5 ul/well of iHSKM GM without dexamethasone + 4 ng/ml IFN-b into columns 3 - 48. Add metal lids with gas-exchange holes\n2; Incubate; 1 hr; Incubate at 37 C, 5% CO2, 95% RH\n[…]"}
{"smiles": "NCCC(O)(P(=O)(O)O)P(=O)(O)O", "Potency": "inactive"}
{"smiles": "CCN(CC)C(=O)N1CCN(C)CC1", "Potency": "inactive"}
{"smiles": "CN(C)CCOc1ccccc1Cc1ccccc1", "Potency": "inactive"}
{"smiles": "CCN(CC)CCNC(=O)COc1ccc(Cl)cc1", "Potency": "inactive"}
{"smiles": "CCC(=O)c1c(O)cc(O)cc1O", "Potency": "inactive"}
{"smiles": "CC(=O)[C@H]1CC[C@H]2[C@@H]3C[C@H](C)C4=CC(=O)CC[C@]4(C)[C@H]3[C@@H](O)C[C@]12C", "Potency": "inactive"}
{"smiles": "CC[N+](CC)(CCNC(=O)C(=O)NCC[N+](CC)(CC)Cc1ccccc1Cl)Cc1ccccc1Cl", "Potency": "inactive"}
{"smiles": "CN(C)CCCOc1nn(Cc2ccccc2)c2ccccc12", "Potency": "inactive"}
{"smiles": "O=C(CCCN1CCC(O)(c2ccc(Br)cc2)CC1)c1ccc(F)cc1", "Potency": "inactive"}
{"smiles": "Oc1cc(O)c2c(c1)O[C@H](c1ccc(O)c(O)c1)[C@H](O)C2", "Potency": "inactive"}
{"smiles": "Cc1cc(=O)n(-c2ccccc2)n1C", "Potency": "inactive"}
{"smiles": "OCc1ccccc1O", "Potency": "inactive"}
{"smiles": "CC(=O)c1ccc2c(c1)N(CCCN1CCC(CCO)CC1)c1ccccc1S2", "Potency": "inactive"}
{"smiles": "CC(=O)OCC(=O)NCCCOc1cccc(CN2CCCCC2)c1", "Potency": "inactive"}
{"smiles": "CN1[C@@H]2CC[C@H]1CC(OC(=O)c1c[nH]c3ccccc13)C2", "note": "(stereo not given in full)", "Potency": "inactive"}
{"smiles": "CC(=O)N(O)CCCCCNC(=O)CCC(=O)N(O)CCCCCNC(=O)CCC(=O)N(O)CCCCCN", "Potency": "inactive"}
{"smiles": "CN=C(NC#N)Nc1ccc(C2=NNC(=O)CC2C)cc1", "note": "(stereo not given)", "Potency": "inactive"}
{"smiles": "CC(C)(CO)[C@@H](O)C(=O)NCCCO", "Potency": "inactive"}
{"smiles": "C[C@H](CCC(=O)O)[C@H]1CC[C@H]2[C@@H]3C(=O)C[C@@H]4CC(=O)CC[C@]4(C)[C@H]3CC(=O)[C@]12C", "Potency": "inactive"}
{"smiles": "O=C(Nc1ccc(Cl)c(Cl)c1)C1CC1", "Potency": "inactive"}
{"smiles": "C#C[C@]1(O)CC[C@H]2[C@@H]3CCc4cc(OC5CCCC5)ccc4[C@H]3CC[C@@]21C", "Potency": "inactive"}
{"smiles": "COC(=O)[C@@H]1CC2=CC(=O)CC[C@]2(C)[C@@]23O[C@@H]2C[C@@]2(C)[C@@H](CC[C@@]24CCC(=O)O4)[C@H]13", "Potency": "inactive"}
{"smiles": "Cc1c(N(C)CS(=O)(=O)O)c(=O)n(-c2ccccc2)n1C", "Potency": "inactive"}
{"smiles": "O=C1[C@H]2CCCC[C@H]2C(=O)N1CCCCN1CCN(c2nsc3ccccc23)CC1", "Potency": "inactive"}
{"smiles": "COc1cccc(CCc2ccccc2OCC(CN(C)C)OC(=O)CCC(=O)O)c1", "note": "(stereo not given)", "Potency": "inactive"}
{"smiles": "COc1cc(C(=S)N2CCOCC2)cc(OC)c1OC", "Potency": "inactive"}
{"smiles": "CCCCC(CC)CN=C(N)NC(N)=NCCCCCCN=C(N)NC(N)=NCC(CC)CCCC", "note": "(stereo not given)", "Potency": "14.9 µM (active)"}
{"smiles": "CCOC(=O)n1ccn(C)c1=S", "Potency": "inactive"}
{"smiles": "Cc1ccc(Nc2c(F)cccc2Cl)c(CC(=O)O)c1", "Potency": "inactive"}
{"smiles": "CC[C@@H](CO)NCCN[C@@H](CC)CO", "Potency": "inactive"}
{"smiles": "COc1cc2c(cc1OC)C(C(C(=O)N(CCc1ccc(OC)c(OC)c1OC)CCc1ccc(OC)c(OC)c1OC)c1ccccc1)=NCC2", "note": "(stereo not given)", "Potency": "inactive"}
{"smiles": "OC[C@H]1O[C@H](O[C@]2(CCl)O[C@H](CCl)[C@@H](O)[C@@H]2O)[C@H](O)[C@@H](O)[C@H]1Cl", "Potency": "inactive"}
{"smiles": "CN1C(CCl)Nc2cc(Cl)c(S(N)(=O)=O)cc2S1(=O)=O", "note": "(stereo not given)", "Potency": "inactive"}
{"smiles": "Cc1cccc(C)c1NC(=O)CN1CCN(CCCC(c2ccc(F)cc2)c2ccc(F)cc2)CC1", "Potency": "inactive"}
{"smiles": "Cc1c2oc3c(C)ccc(C(=O)N[C@@H]4C(=O)N[C@H](C(C)C)C(=O)N5CCC[C@H]5C(=O)N(C)CC(=O)N(C)[C@@H](C(C)C)C(=O)O[C@@H]4C)c3nc-2c(C(=O)N[C@@H]2C(=O)N[C@H](C(C)C)C(=O)N3CCC[C@H]3C(=O)N(C)CC(=O)N(C)[C@@H](C(C)C)C(=O)O[C@@H]2C)c(N)c1=O", "note": "(I: T[dV]P[Sar][NMeV] / II: T[dV]P[Sar][NMeV]; ester I:1-I:C, II:1-II:C; linker I:N-II:N via Actinocin(9to1))", "Potency": "0.938 µM (active)"}
{"smiles": "O=C(O)CNC(=O)c1ccccc1", "Potency": "inactive"}
{"smiles": "CCOC(=O)/C=C(C)/C=C/C=C(C)/C=C/c1c(C)cc(OC)c(C)c1C", "Potency": "inactive"}
{"smiles": "CC(C)(C)NC(=O)[C@@H]1CN(Cc2cccnc2)CCN1C[C@@H](O)C[C@@H](Cc1ccccc1)C(=O)N[C@H]1c2ccccc2C[C@H]1O", "Potency": "inactive"}
{"smiles": "CCCCN1CCCC1C(=O)Nc1c(C)cc(C)cc1C", "note": "(stereo not given)", "Potency": "inactive"}
{"smiles": "COc1ccc(OC)c(C(O)CNC(=O)CN)c1", "note": "(stereo not given)", "Potency": "inactive"}
